The results in this text go back to PubChem BioAssay (NCATS).

The structures appear in SMILES notation. Results filed as inconclusive are left out. Active and inactive are the calls of the source. Calls come from the whole dose curve; as a rule, active = well fitted inhibition curve with a large enough effect; inconclusive = small, poorly fitted or top-dose-only effect; inactive = flat fitted curve, though single readings scatter.
Potency is the fitted concentration of half-maximal effect.

The test deals with Zika virus NS2B-NS3 protease. Description: Primary screen GU AMC qHTS for Zika virus inhibitors (AID 1347154).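 For activity change, negative = inhibition: 0% = no-inhibitor control and -100% = no-enzyme control.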 Note: nearly all actives have a fitted effect of over 70% in size. The note with it: Zika NS2B-NS3 unlinked protease, AMC fluorogenic substrate; series mostly up to 54.1 µM; activity change, negative = inhibition: at the top concentration. The essentials: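 Unlinked Zika NS2B hydrophilic domain–NS3 protease complex at 25 nM in 10 mM Tris-HCl pH 8.0, 0.01% Tween 20, with an AMC peptide substrate. Fluorescence change (340/450 nm) over 15 min at room temperature, normalized to controls, fitted to 4-parameter Hill.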
(In qHTS, concentration-response curves come from the screen itself.)
With `CC(C(C)N1CC(=O)NC(=O)C1)N1CC(=O)NC(=O)C1` (centres undefined), the “activity change, negative = inhibition” value is -7.21% (inactive).
The same measure, in the same setting: the value for `CCN1CCN(C(=O)N[C@H](C(=O)N[C@@H]2C(=O)N3C(C(=O)O)=C(CSc4nnnn4C)CS[C@@H]23)c2ccc(O)cc2)C(=O)C1=O` was 13.2% [at 16.4 µM] (inactive); that for `Nc1ncn([C@@H]2O[C@H](CO)[C@@H](O)[C@@H]2O)c(=O)n1` was -4.98% (inactive).
Same read-out and setting: in the case of `C[C@@H]1C(=O)O[C@H]2CC34[C@H]5C[C@@H](C(C)(C)C)C36[C@H](OC(=O)[C@@H]6O)O[C@@]4(C(=O)O5)[C@]21O` (some centres undefined) it was 16.7% (inactive); in that of `O=C(O)C(=O)Nc1cccc(C2=NN=N[N]2)c1`, -2.58% (inactive); in that of `COC1=C(OC)C(=O)C(CC=C(C)CCC=C(C)CCC=C(C)CCC=C(C)CCC=C(C)CCC=C(C)CCC=C(C)CCC=C(C)CCC=C(C)CCC=C(C)C)=C(C)C1=O`, 3.24% (inactive).
Regarding `C=CC(=O)Nc1cccc(Nc2nc(NC3CCC(N(C)C)CC3)nc3c2ncn3C(C)C)c1` (centres undefined), the “activity change, negative = inhibition” value is 1.64% (inactive).
Turning to `CC[C@@]1([C@@H]2O[C@@H]([C@H]3O[C@@](O)(CO)[C@H](C)C[C@H]3C)C[C@H]2C)CC[C@H]([C@]2(C)CC[C@]3(C[C@H](O)[C@@H](C)[C@@H]([C@@H](C)[C@@H](OC)[C@H](C)C(=O)O)O3)O2)O1`, the “activity change, negative = inhibition” value was -11.9% [at 25.8 µM] (inactive).
`COC(=O)[C@@H]1CC2=CC(=O)CC[C@]2(C)[C@@]23O[C@@H]2C[C@@]2(C)[C@H](CC[C@@]24CCC(=O)O4)[C@@H]13`: the “activity change, negative = inhibition” value is 12.9% (inactive).
Turning to `Oc1cc2c(cc1O)C1c3ccc(O)c(O)c3OCC1(O)C2` (centres undefined), the Potency is 24.1 µM (active).
On to `NC(=O)c1ncn([C@@H]2O[C@H](CO)[C@@H](O)[C@@H]2O)c1O`, for which the “activity change, negative = inhibition” value was 4.22% (inactive).
The same measure, in the same setting: the value for `CCc1cnn2c(NCc3ccc[n+]([O-])c3)cc(N3CCCC[C@@H]3CCO)nc12` was 10.4% (inactive); that for `COC(=O)[C@@H]1[C@H]2C[C@@H]3c4[nH]c5ccccc5c4CCN3C[C@@H]2CC[C@@H]1O` was -7.72% (inactive).
For `COc1cccc2c1C(=O)c1c(O)c3c(c(O)c1C2=O)C[C@@](O)(C(C)=O)C[C@H]3O[C@H]1C[C@H](N)[C@H](O)[C@H](C)O1`, the “activity change, negative = inhibition” value is -6.77% (inactive).
With `O=C(C=CC#Cc1cccc(NS(=O)(=O)c2ccccc2)c1)NO`, the “activity change, negative = inhibition” value is -6.43% (inactive).
For the molecule `COc1ccc(C(C)=O)c(O)c1`, the “activity change, negative = inhibition” value was 13.5% (inactive).
In the case of `C[N+](C)([O-])CCNc1ccc(NCC[N+](C)(C)[O-])c2c1C(=O)c1c(O)ccc(O)c1C2=O`, the “activity change, negative = inhibition” value is 11.9% (inactive).
As for `C[C@H](CCC(=O)O)[C@H]1CC[C@H]2[C@@H]3[C@H](O)C[C@@H]4C[C@H](O)CC[C@]4(C)[C@@H]3CC[C@]12C`, the “activity change, negative = inhibition” value was -12.8% (inactive).
The same measure, in the same setting: in the case of `CCCNS(=O)(=O)Nc1ncnc(OCCOc2ncc(Br)cn2)c1-c1ccc(Br)cc1` it was -6.17% (inactive); in that of `COc1cc2c(cc1O)CCC1C2CC[C@@]2(C)C1CC[C@@H]2O` (some centres undefined), 4.85% (inactive); in that of `O=c1[nH]c(=O)n([C@H]2C[C@@H](O)[C@@H](CO)O2)cc1F`, 6.03% (inactive).
Same read-out and setting: in the case of `C=CC(=O)Nc1cc(NC(=O)c2ccc(C)c(NC(=O)c3ccno3)c2)cc(C(F)(F)F)c1` it was 2.6% (inactive); in that of `O=C1c2c(O)cccc2[C@@H]([C@@H]2O[C@H](CO)[C@@H](O)[C@H](O)[C@H]2O)c2cc(CO)cc(O)c21`, 4.03% (inactive).
Same read-out and setting: the value for `O=C(C[C@@H]1CC=CCCC(=O)O[C@H](c2ccccc2)CNC1=O)NCc1ccc(Cl)cc1` was 9.21% (inactive).
Consider `Nc1nc2c(c(=O)[nH]1)N(C=O)[C@H](CNc1ccc(C(=O)N[C@@H](CCC(=O)O)C(=O)O)cc1)CN2`, for which the “activity change, negative = inhibition” value is 24.8% (inactive).
On the same count and under the same terms, in the case of `CC(C=CC=C(C)C=CC1=C(C)CCCC1(C)C)=CC=CC=C(C)C=CC=C(C)C=CC1=C(C)CCCC1(C)C` it was -15.5% (inactive).
The same measure, in the same setting: the value for `O=C(c1ccc(F)cc1)N1CCC[C@H](c2nc(-c3ccc(F)cc3)no2)C1` was 6.17% (inactive); that for `O=C(O)[C@H](CC(=O)N1C[C@@H]2CCCC[C@H]2C1)Cc1ccccc1` was 20.5% (inactive).
As to `CC(C)[C@H](CO)Nc1nc(Nc2cccc(Cl)c2)c2ncn(C(C)C)c2n1`, the Potency result was “inactive”.
On to `C[C@H](NC(=O)Cc1cc(F)cc(F)c1)C(=O)N[C@H](C(=O)OC(C)(C)C)c1ccccc1`, for which the “activity change, negative = inhibition” value was 4.92% (inactive).
On the same count and under the same terms, the value for `O=C1NCCc2[nH]c(-c3ccncc3)cc21` was 8.61% (inactive).
The same measure, in the same setting: the value for `CC(C)c1cnn2c(NCc3ccccc3)cc(NCCCCCCN)nc12` was 9.76% (inactive); that for `Cn1cc(CNCC2CCN(c3ncc(C(=O)NO)cn3)CC2)c2ccccc21` was 2.76% (inactive).
Consider `O=C1NC(=O)[C@@H](c2cn3c4c(cccc24)CCC3)[C@H]1c1c[nH]c2ccccc12`, for which the “activity change, negative = inhibition” value was 14.2% (inactive).
Still for that read-out and setting: in the case of `OCCN1C[C@H](O)[C@@H](O)[C@H](O)[C@@H]1CO` it was 30.2% (inactive).
As for `OC[C@@H](O)[C@@H](O)[C@H](O)[C@@H](O)CO`, the “activity change, negative = inhibition” value is 16.4% (inactive).
As to `OC[C@H]1OC(O)C[C@@H](O)[C@H]1O` (some centres undefined), the “activity change, negative = inhibition” value was 15.3% (inactive).
Regarding `Cc1cnc(Nc2ccc(N3CCN(C)CC3)cc2)nc1Nc1cccc(S(=O)(=O)NC(C)(C)C)c1`, the “activity change, negative = inhibition” value was 3.48% (inactive).
For the molecule `Cc1cn([C@@H]2O[C@H](CO)[C@@H](O)[C@H]2F)c(=O)[nH]c1=O`, the “activity change, negative = inhibition” value is -9.56% (inactive).
